# Reference: PubChem BioAssay (NCATS)
# Unmarked numbers belong to inactive results. No rule for the calls is given here.
# Test system: HIV-1 nucleocapsid protein NCp7 (binding to TG oligonucleotide)
# Experiment: HIV Nucleocapsid (AID 346);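 also: potency is for inhibitors that block NC binding and lower polarization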
# Settings: HIV-1 NC / fluorescein-TGTGTGTG probe, fluorescence polarization
# Method in brief: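 Fluorescence polarization binding of 100 nM HIV-1 NC to 10 nM fluorescein-labelled TG4xF oligonucleotide. Buffer was Hepes pH 7.5 with 250mM NaCl, 1uM ZnCl2, TCEP and 2-mercaptoethanol. Compounds were incubated 1 hr at room temperature before the read.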
# Potency is read from the fitted curve at half-maximal effect.
row,Compound,Potency
1,Cc1cnc(CNc2ncnc3ccc(-c4ccccc4C)cc23)cn1,> 20 µM
2,COc1ccc(-c2nc3cnc(Oc4ccccc4)nc3n(Cc3cccs3)c2=O)cc1,> 20 µM
3,Cc1cnc(CNc2nc(-c3cccc(NS(C)(=O)=O)c3)nc3ccccc23)cn1,> 20 µM
4,O=C(c1cnccn1)N1CCC[C@@]2(CCN(Cc3ccccc3)C2)C1,> 20 µM
5,COc1ncc2nc(CCc3ccccc3)c(=O)n(-c3ccccc3)c2n1,> 20 µM
6,N#Cc1ccccc1-c1ccc2ncnc(NC3CC3)c2c1,> 20 µM
7,CN1CCN(c2ncc3nc(-c4cccc(C#N)c4)c(=O)n(CCc4ccccc4)c3n2)CC1,> 20 µM
8,COc1ccc(-n2c(=O)c(-c3cccs3)nc3cnc(N4CCN(C)CC4)nc32)cc1,> 20 µM
9,N#Cc1cccc(NC(=O)N2CCC3(CC2)CCN(C(=O)c2ccco2)CC3)c1,> 20 µM
10,O=C(c1csnn1)N1CCC2(CCCN(c3ccccn3)C2)CC1,> 20 µM
11,CN(C)Cc1ccccc1-c1cncnc1NCc1cccs1,> 20 µM
12,Cc1noc(C)c1C(=O)N1CCC2(CC1)CN(c1ncccn1)C2,> 20 µM
13,O=C(Nc1ccccc1)N1CC2(CCN(C(=O)c3cc(C(F)(F)F)cc(C(F)(F)F)c3)CC2)C1,> 20 µM
14,COc1ccc(C(=O)N2CCC3(CCCN(Cc4ccccc4)C3)CC2)cc1,> 20 µM
15,CN(C)c1ncc2ncc(=O)n(Cc3ccc(F)cc3)c2n1,> 20 µM
16,O=c1c(-c2ccc(F)cc2)nc2cnc(N3CCNCC3)nc2n1C1CC1,> 20 µM
17,COc1cccc(Cn2c(=O)c(-c3cccs3)nc3cnc(OCc4ccccc4)nc32)c1,> 20 µM
18,COc1ccc(Oc2ncc3nc(-c4ccc(OC)cc4)c(=O)n(C4CC4)c3n2)cc1,> 20 µM
19,CS(=O)(=O)Nc1cccc(-c2cncnc2NCc2ccccc2)c1,> 20 µM
20,O=C(c1cccc(F)c1)N1CCC2(CCCN(c3cccc(-c4ccccc4)c3)C2)CC1,> 20 µM

row,Compound,Potency
1,COc1ncc2ncc(=O)n(C)c2n1,> 20 µM
2,CN(C)c1ccc(-c2ccc3ncnc(NC4CC4)c3c2)cc1,> 20 µM
3,CCNc1ncc2nc(C)c(=O)n(CCc3ccccc3)c2n1,> 20 µM
4,COCCn1c(=O)c(-c2ccc(F)cc2)nc2cnc(OCc3ccccc3)nc21,> 20 µM
5,Cn1cccc1C(=O)N1CCC[C@@]2(CCN(c3ccccn3)C2)C1,> 20 µM
6,COC(=O)N1CCC[C@@]2(CCN(Cc3cc(C(F)(F)F)cc(C(F)(F)F)c3)C2)C1,> 20 µM
7,CN(C)C(=O)c1ccc(-c2cncnc2N2CCNCC2)cc1,> 20 µM
8,Cn1c(=O)c(-c2cccc(C#N)c2)nc2cnc(Oc3ccccc3)nc21,> 20 µM
9,CN(C)Cc1ccccc1-c1cc(NC2CC2)ncn1,> 20 µM
10,N#Cc1cccc(-c2nccc(NCc3cccnc3)n2)c1,> 20 µM
11,O=C(c1cnccn1)N1CCC2(CC1)CCN(c1ccccn1)CC2,> 20 µM
12,COc1cccc(-c2nc(NC3CCNCC3)c3ccccc3n2)c1,> 20 µM
13,O=C(Nc1ccccc1)N1CCC2(CC1)CCN(C(=O)c1ccco1)CC2,> 20 µM
14,COC(=O)N1CCC[C@@]2(CCN(C(=O)Nc3ccc(OC)cc3)C2)C1,> 20 µM
15,COc1ccc(Oc2ncc3nc(-c4ccc(OC)cc4)c(=O)n(CCC#N)c3n2)cc1,> 20 µM
16,COCCn1c(=O)c(-c2ccccc2)nc2cnc(Nc3ccccc3)nc21,> 20 µM
17,Cc1noc(C)c1-c1ccc2ncnc(NCc3cccs3)c2c1,> 20 µM
18,COc1cccc(-c2cncnc2NCc2cccs2)c1,> 20 µM
19,Cc1ccccc1-c1nc(NC2CCNCC2)c2ccccc2n1,> 20 µM
20,COc1ccc(-c2nc3cnc(Nc4cccc(OC)c4)nc3n(C[C@H]3CCCO3)c2=O)cc1,14.4 µM

row,Compound,Potency
1,COc1ccc(Oc2ncc3nc(-c4cn(C)c5ccccc45)c(=O)n(C)c3n2)cc1,> 20 µM
2,COc1ccc(C(=O)N2CCC3(CCCN(C(=O)NC(C)C)C3)CC2)cc1,> 20 µM
3,CN(C)C(=O)c1ccc(-c2cc(Nc3ccccc3)ncn2)cc1,> 20 µM
4,Cc1cccc(CNc2nc(-c3c(C)noc3C)nc3ccccc23)c1,> 20 µM
5,CN(C)c1ccnc(-c2ccccc2C(F)(F)F)n1,> 20 µM
6,O=C(c1csnn1)N1CCC2(CC1)CN(Cc1cc(C(F)(F)F)cc(C(F)(F)F)c1)C2,> 20 µM
7,COc1ccccc1CN1CC[C@@]2(CCCN(S(=O)(=O)c3ccccc3)C2)C1,> 20 µM
8,N#Cc1cccc(-c2nc(NCc3cccnc3)c3ccccc3n2)c1,> 20 µM
9,N#Cc1ccc(CN2CCC3(CC2)CCN(C(=O)c2csnn2)CC3)cc1,> 20 µM
10,Cc1cccc(CNc2cc(-c3cccc(C#N)c3)ncn2)c1,> 20 µM
11,COc1ccccc1CNc1nc(-c2ccc(N(C)C)cc2)nc2ccccc12,> 20 µM
12,COc1ccccc1CN1CCC2(CCNCC2)CC1,> 20 µM
13,COc1cccc(Nc2ncc3nc(-c4cc(F)cc(F)c4)c(=O)n(CCC#N)c3n2)c1,> 20 µM
14,N#CCCn1c(=O)c(CCc2ccccc2)nc2cnc(Oc3cccc(Cl)c3)nc21,> 20 µM
15,N#Cc1ccc(CN2CCCC3(CCN(C(=O)c4ccncc4)CC3)C2)cc1,> 20 µM
16,COc1ccccc1CN1CC2(CCN(S(=O)(=O)c3ccccc3)CC2)C1,> 20 µM
17,Cc1nc2cnc(N3CCN(C)CC3)nc2n(CCc2ccccc2)c1=O,> 20 µM
18,COc1ccc(C(=O)N2CCC3(CCCN(c4cccc(-c5ccccc5)c4)C3)CC2)cc1,> 20 µM
19,COCCNc1ncnc2ccc(-c3ccccc3OC)cc12,> 20 µM
20,Cn1cc(-c2nc3cncnc3n(C3CC3)c2=O)c2ccccc21,> 20 µM
